Assay results as given in PubChem BioAssay (NCATS).
Inconclusive results are not listed. Entries that show only a call come without a potency. The source made the active and inactive calls. Calls come from the whole dose curve; as a rule, active = well fitted curve in the direction sought with a large enough effect; inconclusive = small, poorly fitted or top-dose-only effect, or another doubt; inactive = no such curve, though single readings can be large; an effect the other way counts as inactive or inconclusive.

System: Tov-21-G
Assay: Primary qHTS to identify gynecologic anti-cancer compounds using libraries of approved drugs and bioactive compounds (AID 1345084); note: nearly all actives have a fitted effect of over 55% in size; note: potency is the fitted concentration of half-maximal effect
Details: Gynecologic cancer cell panel viability, ATPlite luminescence, 48 h; series mostly up to 57.5 µM
In short: (§1)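 Five-concentration response, 48 h; readout is ATP-driven luciferase luminescence.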

Row | Structure (SMILES) | Potency
1 | O=[N+]([O-])c1c2ccccc2cc2ccccc12 | inactive
2 | O=[N+]([O-])c1cc([N+](=O)[O-])c2ccccc2c1 | inactive
3 | Cc1[nH]nc2ccc(-c3cncc(OC[C@@H](N)Cc4c[nH]c5ccccc45)c3)cc12 | 708 nM (active)
4 | O=C(O)CCCOc1ccc(Cl)cc1Cl | inactive
5 | CCCCC(CC)COC(=O)c1ccccc1C(=O)OCC(CC)CCCC (stereo unspecified) | inactive
6 | ClC1=C(Cl)[C@]2(Cl)[C@@H]3[C@@H]4C[C@@H]([C@H]5O[C@@H]45)[C@@H]3[C@@]1(Cl)C2(Cl)Cl | inactive
7 | Nc1ccc([N+](=O)[O-])cc1 | inactive

System: Tov112D
Assay: as above
Details: Gynecologic cancer cell panel viability, ATPlite luminescence, 48 h; series mostly up to 57.5 µM
In short: as §1

Row | Structure (SMILES) | Potency
8 | CC1(N2CCC(n3c([C@@H]4CCCNC4)nc4ccccc43)CC2)CCCCCCC1 | 22400 nM (active)
9 | O=[N+]([O-])c1c2ccccc2cc2ccccc12 | inactive
10 | O=[N+]([O-])c1cc([N+](=O)[O-])c2ccccc2c1 | inactive
11 | O=c1[nH]c2ccc(Cl)cc2c(N[C@@H]2CN3CCC2CC3)c1-c1nc2ccccc2[nH]1 | 25100 nM (active)
12 | Cc1[nH]nc2ccc(-c3cncc(OC[C@@H](N)Cc4c[nH]c5ccccc45)c3)cc12 | 1000 nM (active)
13 | CC(C)[C@]12O[C@H]1[C@@H]1O[C@]13[C@]1(O[C@H]1C[C@H]1C4=C(CC[C@@]13C)C(=O)OC4)[C@@H]2O | 100 nM (active)
14 | CCNC(=O)C[C@@H]1N=C(c2ccc(Cl)cc2)c2cc(OC)ccc2-n2c(C)nnc21 | inactive
15 | Nc1ccc(Cl)cc1N | inactive
16 | O=C(O)CCCOc1ccc(Cl)cc1Cl | inactive
17 | C/C=C(/C)C(=O)O[C@H]1C(C)=C2[C@H]([C@@H]1OC(=O)CCCCCCC)[C@@](C)(OC(C)=O)C[C@H](OC(=O)CCC)[C@@]1(O)[C@H]2OC(=O)[C@@]1(C)O | 501 nM (active)
18 | CCCCC(CC)COC(=O)c1ccccc1C(=O)OCC(CC)CCCC (stereo unspecified) | inactive
19 | ClC1=C(Cl)[C@]2(Cl)[C@@H]3[C@@H]4C[C@@H]([C@H]5O[C@@H]45)[C@@H]3[C@@]1(Cl)C2(Cl)Cl | inactive
20 | Nc1ccc([N+](=O)[O-])cc1 | inactive

System: not listed separately
Assay: Drug repurposing screens with cells derived from glioblastoma tumor samples (AID 1345199); note: nearly all actives have a fitted effect of over 40% in size
Details: GBM patient neurospheres viability, ATP luminescence, 48 h; Potency: tumour line A unless noted; series mostly up to 45.9 µM
In short: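 Four patient lines of CD133+ GBM neurospheres were screened at several concentrations; hits were retested in those lines plus three slower-growing GBM lines, using 48-hour treatment and ATP-based viability.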

Row | Structure (SMILES) | Potency
21 | Nc1ccc(N=Nc2ccccc2)cc1 | inactive
22 | CN(C)[C@@H]1C(=O)C(C(N)=O)=C(O)[C@@]2(O)C(=O)C3=C(O)c4c(O)cccc4[C@@](C)(O)[C@H]3[C@H](O)[C@@H]12 | inactive
23 | O=[N+]([O-])c1cc([N+](=O)[O-])c2ccccc2c1 | inactive
24 | C[N+](C)(C)CC(=O)O | inactive
25 | C[C@]12N[C@H](Cc3ccccc31)c1ccccc12 | inactive
26 | c1ccc(C2(c3ccccc3)CC2C2=NCCN2)cc1 (stereo unspecified) | inactive
27 | CCCCc1ccc(C(=O)O)nc1 | inactive
28 | NC1=NC(=O)N2CC12 (stereo unspecified) | inactive
29 | O=C(O)CCCOc1ccc(Cl)cc1Cl | inactive
30 | NC(=O)CN1CC(O)CC1=O (stereo unspecified) | inactive
31 | CCCN1CCC[C@H](c2cccc(O)c2)C1 | inactive
